Experimental data from the antibiotic and cytotoxicity screens of Wong et al. (2023).
Screen size: about 39,000 compounds; about 1,500 (3.8%) were called active. The sample as a whole holds a higher share of actives than the screen did.

tested on: HSkMC (human skeletal muscle cells); assay: cytotoxicity call (relative viability < 0.9); details: 10 µM

Compound | cytotoxicity call
C[C@@H]1CN([C@@H](C)CO)C(=O)c2cc(NC(=O)Nc3cccc4ccccc34)ccc2O[C@@H](C)CCCCO[C@H]1CN(C)C(=O)Nc1ccc2c(c1)OCO2 | inactive
COC1C=COC2(C)Oc3c(C)c(O)c4c(O)c(c(C=NN5CCN(C6CCCC6)CC5)c(O)c4c3C2=O)NC(=O)C(C)=CC=CC(C)C(O)C(C)C(O)C(C)C(OC(C)=O)C1C (stereo not given) | inactive
C[C@@H]1CN([C@H](C)CO)C(=O)c2cc(Br)cnc2O[C@@H]1CN(C)S(=O)(=O)c1ccc(F)cc1 | inactive
COc1ccc2c3c([nH]c2c1)[C@@H](CO)N(C[C@]13CCN(CC1)CC1CCCC1)C(=O)Nc1cccc(c1)F | inactive
NC(=O)CSc1ccccn1 | inactive
C[C@@H]1CN([C@@H](C)CO)C(=O)c2c(c3ccccc3n2C)-c2ccccc2CO[C@@H]1CN(C)C(=O)c1cc(Cl)cc(Cl)c1 | inactive
COc1ccc2c3c(n(c2c1)C)[C@@H](CO)N(C[C@]13CN(C1)C(=O)C)C(=O)CN1CCOCC1 | inactive
CCN1C(=O)S[C@@H](CC(=O)O)C1=O | inactive
C[C@H](CO)N1C[C@H](C)[C@@H](CN(C)C(=O)Nc2cccc3ccccc23)Oc2ccc(NC(=O)Nc3ccccc3)cc2C1=O | inactive
C=C(NC(=O)C(=C)NC(=O)c1csc(C2=NC3c4csc(n4)C4NC(=O)c5csc(n5)C(C(C)(O)C(C)O)NC(=O)C5CSC(=N5)C(=CC)NC(=O)C(C(C)O)NC(=O)c5csc(n5)C3(CC2)NC(=O)C(C)NC(=O)C(=C)NC(=O)C(C)NC(=O)C(C(C)CC)NC2C=Cc3c(C(C)O)cc(nc3C2O)C(=O)OC4C)n1)C(N)=O (stereo not given) | inactive
C[C@@H]1CN([C@@H](C)CO)S(=O)(=O)c2ccc(C#CC3(O)CCCC3)cc2O[C@H]1CN(C)C(=O)Nc1ccccc1 | inactive
O=C(C[C@H]1CC[C@H]2[C@@H](COC[C@@H](O)CN2C(=O)c2ccc3c(c2)OCO3)O1)NCCN1CCCC1 | inactive
C[C@@H]1CN([C@@H](C)CO)S(=O)(=O)c2ccc(C#Cc3ccccc3)cc2O[C@@H]1CN(C)C(=O)CN(C)C | inactive
C[C@@H]1CCCCO[C@@H](CN(C)Cc2ccc(C(F)(F)F)cc2)[C@H](C)CN([C@H](C)CO)C(=O)c2cc(NC(=O)Nc3ccc4c(c3)OCO4)ccc2O1 | active
COc1ccccc1S(=O)(=O)N[C@H]1CC[C@H](CCNC(=O)C2CC2)O[C@H]1CO | inactive
O=C(C[C@@H]1CC[C@@H]2[C@H](COC[C@@H](O)CN2C(=O)c2cnccn2)O1)N1CCN(c2ccccc2)CC1 | inactive
C[C@@H]1CN([C@H](C)CO)C(=O)c2cc(NC(=O)Nc3ccc4c(c3)OCO4)ccc2O[C@@H](C)CCCCO[C@H]1CN(C)S(=O)(=O)c1cccs1 | inactive
CC(C)NC(=O)N(C)C[C@@H]1OCCCC[C@H](C)Oc2ccc(NC(=O)Nc3ccc(C(F)(F)F)cc3)cc2C(=O)N([C@@H](C)CO)C[C@@H]1C | active
CC(=O)n1cc([C@@H]2C=C(C(=O)N3CCN(Cc4ccccc4)CC3)O[C@H](OCc3ccc(CO)cc3)C2)c2ccccc21 | inactive
C[C@@H]1CN([C@@H](C)CO)C(=O)c2cc(NC(=O)Nc3ccc(C(F)(F)F)cc3)ccc2O[C@H]1CN(C)Cc1ccncc1 | inactive
CCn1c(N)c(C(N)=O)sc1=S | inactive
CC(C)(C)c1cc(NC(=O)Nc2ccc(-c3cn4c(n3)sc3cc(OCCN5CCOCC5)ccc34)cc2)no1 | active
C[C@@H]1CN([C@@H](C)CO)C(=O)c2cc(NC(=O)Nc3ccccc3)ccc2O[C@@H]1CN(C)Cc1ccc(C(F)(F)F)cc1 | inactive
CCCc1cc(=O)n2ncnc2[nH]1 | inactive

Compound | cytotoxicity call
Cc1noc(C)c1NC(=O)N(C)C[C@H]1Oc2ccc(NC(=O)NC(C)C)cc2C(=O)N([C@H](C)CO)C[C@@H]1C | inactive
C[C@@H]1CN([C@H](C)CO)C(=O)Cc2cc(NC(=O)Nc3ccc(C(F)(F)F)cc3)ccc2O[C@@H]1CN(C)C(=O)NC1CCCCC1 | active
C[C@@H]1CN([C@@H](C)CO)C(=O)c2cccc(NS(=O)(=O)c3ccc(Cl)cc3)c2O[C@@H]1CN(C)Cc1ccc(-c2ccccc2)cc1 | active
C[C@@H]1CCCCO[C@H](CN(C)Cc2ccc(Cl)c(Cl)c2)[C@H](C)CN([C@@H](C)CO)C(=O)c2cc(NS(=O)(=O)c3ccc(F)cc3)ccc2O1 | active
C[C@H]1CCCCO[C@H](CN(C)C(=O)c2ccccc2)[C@@H](C)CN([C@@H](C)CO)C(=O)c2cc(NC(=O)Nc3ccc(C(F)(F)F)cc3)ccc2O1 | inactive
C[C@@H]1CN([C@@H](C)CO)C(=O)Cc2cc(NC(=O)Nc3ccc(C(F)(F)F)cc3)ccc2O[C@H]1CN(C)Cc1ccccc1 | inactive
C[C@H]1CN([C@@H](C)CO)C(=O)c2cc(/C=C/c3ccccc3)cnc2O[C@@H]1CN(C)S(=O)(=O)c1cn(C)cn1 | inactive
O=C(C[C@@H]1C[C@@H]2c3cc(NC(=O)c4ccc5c(c4)OCO5)ccc3O[C@@H]2[C@H](CO)O1)NCc1ccc(Oc2ccccc2)cc1 | active
COc1ccc(CN(CCN(C)C)c2ccccn2)cc1.O=C(O)C=CC(=O)O | inactive
COc1ccc(CN(C)C[C@@H]2OCCCC[C@@H](C)Oc3ccc(NC(=O)c4ccccc4)cc3C(=O)N([C@@H](C)CO)C[C@@H]2C)cc1 | inactive
C[C@@H]1CN([C@@H](C)CO)C(=O)Cc2cc(NC(=O)Nc3ccc4c(c3)OCO4)ccc2O[C@H]1CN(C)Cc1ccc(-c2ccccc2)cc1 | inactive
C[C@@H]1CN([C@H](C)CO)C(=O)c2cccc(NC(=O)c3ccncc3)c2O[C@H]1CN(C)S(=O)(=O)c1ccccc1 | inactive
C[C@H]1O[C@@H](O[C@H]2[C@@H](O)C[C@H](O[C@H]3[C@@H](O)C[C@H](O[C@H]4CC[C@@]5(C)[C@H](CC[C@@H]6[C@@H]5C[C@@H](O)[C@]5(C)[C@@H](C7=CC(=O)OC7)CC[C@]65O)C4)O[C@@H]3C)O[C@@H]2C)C[C@H](O)[C@@H]1O | active
C[C@@H]1CN([C@@H](C)CO)C(=O)c2cc(NC(=O)CCN3CCOCC3)ccc2O[C@@H]1CN(C)C(=O)Nc1ccc2c(c1)OCO2 | inactive
C[C@@H]1CN([C@H](C)CO)C(=O)Cc2cc(NS(=O)(=O)c3ccc(Cl)cc3)ccc2O[C@H]1CN(C)Cc1ccc(C(F)(F)F)cc1 | active
O=C(CCCCCNC(=O)OCCCOc1ccc(C2=N[C@]3(Cc4ccccc4)C(=O)N(Cc4ccccc4)Cc4ccccc4[C@@H]3O2)cc1)NO | inactive
C[C@H](CO)N1C[C@H](C)[C@@H](CN(C)Cc2ccc(-c3ccccc3)cc2)Oc2c(NC(=O)CCCCCC(=O)Nc3ccccc3N)cccc2C1=O | inactive
C[C@@H]1CN([C@@H](C)CO)C(=O)Cc2cc(NC(=O)Cn3cnnn3)ccc2O[C@H]1CN(C)C(=O)Nc1ccc(F)cc1 | inactive
C[C@H](CO)N1C[C@H](C)[C@H](CN(C)Cc2ccccc2)Oc2ccc(NC(=O)Nc3ccc(C(F)(F)F)cc3)cc2C1=O | inactive
C[C@@H]1CN([C@H](C)CO)C(=O)Cc2cc(NC(=O)Nc3ccccc3)ccc2O[C@@H]1CN(C)Cc1ccc(Cl)c(Cl)c1 | active
C[C@@H]1CN([C@@H](C)CO)C(=O)c2cc(NS(=O)(=O)c3ccc(F)cc3)ccc2O[C@@H](C)CCCCO[C@H]1CN(C)Cc1ccc(C(=O)O)cc1 | inactive
C[C@H]1CN([C@@H](C)CO)C(=O)c2cc(NS(=O)(=O)c3ccccc3)ccc2O[C@H]1CN(C)CC1CC1 | inactive
Cc1noc(C)c1S(=O)(=O)Nc1ccc2c(c1)C(=O)N([C@@H](C)CO)C[C@@H](C)[C@@H](CN(C)C(=O)Nc1cccc3ccccc13)OCCCC[C@H](C)O2 | inactive
Cc1ccc(S(=O)(=O)Nc2ccc3c(c2)C(=O)N([C@H](C)CO)C[C@H](C)[C@@H](CN(C)Cc2ccc(Cl)c(Cl)c2)O3)cc1 | inactive

Compound | cytotoxicity call
Cc1ccc(S(=O)(=O)N(C)C[C@@H]2Oc3c(NC(=O)Nc4ccc(C(F)(F)F)cc4)cccc3C(=O)N([C@H](C)CO)C[C@@H]2C)cc1 | inactive
C#CCN(O[C@@H](/C=C/[C@@H](O)Cc1ccccc1)C1CC1)[C@@H](Cc1ccc(-n2cc(CCC(=O)NO)nn2)cc1)C(=O)OC | inactive
C[C@H]1CN([C@@H](C)CO)C(=O)c2cccc(NC(=O)Nc3cccc4ccccc34)c2O[C@H]1CN(C)C(=O)Nc1ccc(F)cc1 | inactive
C[C@@H]1CCCCO[C@H](CN(C)C(=O)C2CCCCC2)[C@@H](C)CN([C@H](C)CO)C(=O)c2cc(NC(=O)Cc3ccccc3)ccc2O1 | inactive
C[C@H](CO)N1C[C@H](C)[C@@H](CN(C)Cc2ccc(Cl)c(Cl)c2)OCCCC[C@H](C)Oc2ccc(NS(=O)(=O)c3ccc(F)cc3)cc2C1=O | inactive
C[C@@H]1CN([C@@H](C)CO)C(=O)c2cc(N(C)C)ccc2O[C@@H](C)CCCCO[C@@H]1CN(C)C(=O)Nc1cccc2ccccc12 | inactive
COc1ccc(NC(=O)Nc2ccc3c(c2)C(=O)N([C@@H](C)CO)C[C@H](C)[C@@H](CN(C)Cc2ccc(C(F)(F)F)cc2)OCCCC[C@H](C)O3)cc1 | inactive
C[C@@H]1CCCCO[C@H](CN(C)CC2CCCCC2)[C@H](C)CN([C@@H](C)CO)C(=O)c2cc(NC(=O)Nc3ccc(F)cc3)ccc2O1 | inactive
COc1ccc(NC(=O)Nc2ccc3c(c2)C(=O)N([C@H](C)CO)C[C@H](C)[C@H](CN(C)C(=O)Nc2c(C)noc2C)OCCCC[C@H](C)O3)cc1 | inactive
CSCC[C@H](NC(=O)[C@@H](N)Cc1c[nH]c2ccccc12)C(=O)N[C@@H](CC(=O)O)C(=O)N[C@@H](Cc1ccccc1)C(N)=O | inactive
CO[C@H]1/C=C/C[C@H](C)[C@@H](C)S(=O)(=O)NC(=O)c2ccc3c(c2)N(C[C@@H]2CC[C@H]21)C[C@@]1(CCCc2cc(Cl)ccc21)CO3 | active
C[C@H](CO)N1C[C@H](C)[C@H](CN(C)C(=O)c2ccc3c(c2)OCO3)Oc2cc(-c3cncnc3)ccc2S1(=O)=O | inactive
O=C(O)CSCC(=O)N1CCCCC1 | inactive
CC(C)C(=O)Nc1cccc(Cl)c1 | inactive
C[C@H]1CN([C@@H](C)CO)C(=O)Cc2cc(N(C)C)ccc2O[C@@H]1CN(C)S(=O)(=O)c1ccc(F)cc1 | inactive
COc1ccc2c3c(n(c2c1)C)[C@H](CO)N(C[C@]13CCN(CC1)C(=O)c1ccccn1)C(=O)c1ccccn1 | inactive
C[C@H]1CN([C@@H](C)CO)C(=O)c2cc(NC(=O)Cc3ccccc3)ccc2O[C@H]1CN(C)Cc1ccc(C(F)(F)F)cc1 | inactive
Cc1cc(C(=O)Nc2cccc3c2O[C@H](CN(C)C(=O)Nc2c(C)noc2C)[C@H](C)CN([C@@H](C)CO)C3=O)n(C)n1 | inactive
C[C@@H]1CN([C@H](C)CO)C(=O)c2cc(NC(=O)Cn3cnnn3)ccc2O[C@@H]1CN(C)Cc1ccc(C(F)(F)F)cc1 | inactive
C[C@@H]1CN([C@@H](C)CO)C(=O)Cc2cc(NC(=O)Cn3cnnn3)ccc2O[C@@H]1CN(C)CC1CC1 | inactive
Cc1ccccc1-c1ccc2c(c1)O[C@@H](CN(C)C(=O)Nc1ccc(C(F)(F)F)cc1)[C@@H](C)CN([C@@H](C)CO)S2(=O)=O | active
COc1ccc(S(=O)(=O)Nc2ccc3c(c2)C(=O)N([C@H](C)CO)C[C@H](C)[C@H](CN(C)Cc2ccc(Cl)c(Cl)c2)OCCCC[C@@H](C)O3)cc1 | inactive
